This is part of a sample that, as a whole, favours compounds with a hit. Of some 83,000 tested, about 20% had one in any assay.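 96-well plates, one dose, 48 hours. Percent growth reported; active if below 10.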 Values without a mark were called inactive. Activity calls are given as the source filed them.
Each compound was assayed on HL-60(TB) leukemia (assay: NCI-60 one-dose screen, 48 h (100 = growth as untreated, 0 = no growth, -100 = all killed)). Conditions: 10 µM unless noted.

| Compound | growth |
| --- | --- |
| Cc1nccc2c3ccc(OCc4cn(Cc5ccc(Br)cc5)nn4)cc3n(CCCc3ccccc3)c12 | 89% |
| COC(=O)/C(CCC=C(C)C)=C1\[C@@H](OC(C)=O)C[C@@]2(C)[C@H]1CC(=O)[C@H]1[C@@]3(C)CCC(N4CCCC4)[C@@H](C)[C@@H]3CC[C@@]12C (some centres undefined) | -51.4% (active) |
| CC(C)C(=O)Nc1nc2c(s1)CCCc1ccn(S(=O)(=O)c3ccccc3)c1-2 | 83.8% |
| Cc1ccc2c(c1)C(=O)c1c-2c(OCCCN(C)C)nc2ccccc12 | 35% |

Reference: PubChem BioAssay (NCI)
